Source: PubChem BioAssay
Activity calls are given as the source filed them.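 The calls were made as follows: active = inhibition at or above 50% at 10 µM; inactive = inhibition below 50%.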

assay: blockers of RIG-like receptor reporter activation – cell-based, Sendai virus stimulus, luciferase, 10K MLSCN set, TLR/RLR signaling modifier project, primary screen (AID 602276); details: HEK293 RL24 IRF3 luciferase reporter, at 10 µM, active compounds read high;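 also: firefly luciferase from ISG56 promoter only with Renilla not read in this screen; 0% = Sendai virus plus DMSO and 100% = medium plus DMSO without virus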

inhibition, inactive:
Cc1ccc(-c2nnc3c4ccccc4c(C)nn23)cc1S(=O)(=O)N1CCN(C)CC1 13.3%, CCN(CC)CCCNC1CCS(=O)(=O)C1 (centres undefined) 2.02%, CN(C)CCCN1C(=O)c2oc3ccc(Cl)cc3c(=O)c2C1c1cccnc1 (centres undefined) 13.5%, COc1ccc(CCn2c(-c3ccco3)nc3ccccc3c2=O)cc1OC -9.43%, O=C(CSc1nnc(-c2ccccc2)o1)N1CCc2ccccc2C1 7.64%, Cc1ccccc1NS(=O)(=O)c1cc(C(=O)N2CCCC2)ccc1C -10.7%, Nc1c(C(=O)NCc2ccco2)nnn1Cc1ccccc1 8.14%, O=C(NCC(c1cccnc1)N1CCN(c2ccc(F)cc2)CC1)OCc1ccccc1 (centres undefined) 17.1%, CCc1nnc(NC(=O)c2ccc(S(=O)(=O)NCC(C)C)cc2)s1 -15.9%, O=C(CCNS(=O)(=O)c1ccc(Br)s1)N1CCCCC1 -0.525%, CCCn1c(SCC(=O)NC(C)(C)C)nnc1C(C)C 13%, CC(CN1CCCCC1)OC(=O)c1ccc2c(c1)OCO2 (centres undefined) 6.1%, CC(C)(C)NC(=O)Cn1nnnc1-c1nonc1N -5.7%, CC1(C)CC(=O)C(C=NCc2ccc3c(c2)OCO3)=C(O)C1 13.9%, CN1CCN(c2nc(-c3ccncc3)nc3ccccc23)CC1 11.9%, COc1ccc(S(=O)(=O)NCc2ccc(C(=O)O)cc2)cc1 9.81%, COc1ccc(CC(=O)Nc2ccc(OC)c(NC(=O)c3ccco3)c2)cc1 -27.5%, COc1ccc(NC(=O)C23CCC(C)(C(=O)C2)C3(C)C)cc1 (centres undefined) 12.6%, Cc1ccc(-c2nc3cc(N)ccc3o2)cc1 2.48%, COc1cccc(C(=O)Nc2ccc(NC(C)=O)cn2)c1 -36.2%, Cc1cnc(C(=O)Nc2ccc(N3CCN(C(=O)OC(C)(C)C)CC3)cc2)cn1 -2.13%, O=C(CSc1nnnn1C1CCCC1)NCc1ccc2c(c1)OCO2 1%, CCC(C)(C(=O)NC1CCCC1)N(Cc1cccs1)C(=O)Cc1cccs1 (centres undefined) 14.4%, CCOc1ccc2c(c1)n(CO)c(=S)n2CO 16.9%, CCn1c(CSc2nnc(-c3cccnc3)n2-c2ccccc2C)nc2cc(C(=O)O)ccc21 2.24%, CCOC(=O)NC(=O)CSc1nnnn1-c1ccc(Cl)cc1 4.73%, Nn1cc(-c2ccccc2)nc1SCC(=O)N1CCN(S(=O)(=O)c2ccccc2)CC1 8.62%, COC(=O)C1=C(N)Oc2cc(C)n(Cc3ccncc3)c(=O)c2C1c1cccnc1 (centres undefined) 12.8%, COC(=O)C1CCN(C(=O)CN2C(=O)NC(CCc3ccccc3)C2=O)CC1 (centres undefined) -17.8%, O=C(CSc1nnc(C2COc3ccccc3O2)o1)N1CCCc2ccccc21 (centres undefined) 12.5%, CN(C)S(=O)(=O)N1CCN(C(=O)N(c2ccccc2)c2ccccc2)CC1 -19.7%, COCC(C)NC(=O)CCS(=O)(=O)c1nc(-c2ccc(OC)cc2)cc(C(F)(F)F)n1 (centres undefined) 17.7%, O=C(NCc1cccnc1)c1ccc(Cl)c(Cl)c1 17%, CCN(CC)CCOC(=O)c1cccc(OC)c1 6.23%, CN1CCN(c2ncnc3c2cnn3-c2ccc(Cl)cc2)CC1 15.5%, NC(=O)C1CCN(C(=O)c2cc3n(n2)C(C(F)(F)F)CC(c2ccco2)N3)CC1 (centres undefined) 18.6%, CC(C)(C)c1ccc2c(c1)OCC(C(=O)O)O2 (centres undefined) -8.63%, Cc1cc(C)c2c(n1)nn1c(NCCCN3CCOCC3)cc(C)nc21 8.42%, Cc1n[nH]c(C)c1N1C(=O)c2cccc3cc(Br)cc(c23)C1=O 1.78%
